Some test systems named below: DU-145 prostate; K-562 leukemia; MALME-3M melanoma; MDA-MB-231 breast; RXF 393 renal; SF-268 CNS; SF-295 CNS; SF-539 CNS; UACC-257 melanoma; M14 melanoma.
What all share (experiment): NCI-60 one-dose screen, 48 h (100 = growth as untreated, 0 = no growth, -100 = all killed)
Conditions in all cases: 10 µM unless noted

Compounds without any hit were thinned out: in the full panel of roughly 83,000, 20% have a hit.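 A percent growth of 40 corresponds to 60% growth inhibition; 0 means no net growth; -100 means all cells died. Active threshold: below 10.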 Values without a mark were called inactive. Activity calls are given as the source filed them.

Regarding `NS(=O)(=O)c1cccc(Nc2nc(SCC(=O)c3ccc(F)cc3)nc3ccccc23)c1`, the growth in the assay on DU-145 prostate is 9.74% (active); in the assay on K-562 leukemia it was 8.34% (active); with MALME-3M melanoma it was 10.6%; in the assay on MDA-MB-231 breast it was 7.12% (active); in the assay on RXF 393 renal, 38.9%; in the assay with SF-268 CNS, 8.21% (active). The growth in the assay with SF-295 CNS was -5.65% (active); in the assay on SF-539 CNS, 8.17% (active); with UACC-257 melanoma it was 14.4%; in the assay with M14 melanoma, 23.3%.
For the compound `O=C(N/N=C/c1ccc(Br)o1)c1[nH]c2ccc(Br)cc2c1-c1ccccc1`, the growth in the assay with DU-145 prostate is -44.6% (active); in the assay on K-562 leukemia it was 7.92% (active); in the assay with MALME-3M melanoma, 0.448% (active); with MDA-MB-231 breast it was -73.4% (active); in the assay with RXF 393 renal, -43.2% (active); in the assay on SF-268 CNS, -12.2% (active). In addition, the growth was -25.8% (active) in the assay on SF-295 CNS, -99.5% (active) in the assay with SF-539 CNS, 26.2% in the assay on UACC-257 melanoma and 6.88% (active) with M14 melanoma.
Turning to `Cn1cc(-c2cc(N)n3nc(-c4c[nH]c5ccc(F)cc45)cc3n2)c2cc(Br)cnc21`, the growth is 69.9% with DU-145 prostate; -69% (active) in the assay with K-562 leukemia; 75.6% in the assay with MALME-3M melanoma; 13.2% in the assay on MDA-MB-231 breast; 11.7% in the assay on RXF 393 renal; 89.3% in the assay on SF-268 CNS. Further, the growth in the assay on SF-295 CNS was 69.6%; with SF-539 CNS, 52.8%; in the assay on UACC-257 melanoma, 84.6%; in the assay with M14 melanoma, 55.4%.
For `COc1cc2cc(C(=O)N3C[C@@H](CCl)c4c3cc(OC(=O)N(C)CCSSCCN3CCOCC3)c3ccccc43)[nH]c2c(OC)c1OC`, the growth was -10.3% (active) with DU-145 prostate; 2.13% (active) in the assay on K-562 leukemia; -83.7% (active) in the assay with MALME-3M melanoma; -20.2% (active) with MDA-MB-231 breast; -86.6% (active) in the assay with RXF 393 renal; 0.895% (active) in the assay with SF-268 CNS. In addition, the growth in the assay with SF-295 CNS was -11.3% (active); in the assay on SF-539 CNS it was -72% (active); in the assay on UACC-257 melanoma, -8.65% (active); with M14 melanoma it was -81.4% (active).
In the case of `COc1cc(C2CC(c3ccc(F)cc3)=Nc3c(N)nc(N)nc3N2)ccc1Oc1nc(Nc2ccc(F)cc2)nc(N(C)C)n1` (stereo not given), the growth in the assay with DU-145 prostate is 55.8%; with K-562 leukemia, 15.5%; in the assay on MALME-3M melanoma, 52.5%; in the assay with MDA-MB-231 breast it was 44.2%; in the assay with RXF 393 renal, 17.2%; in the assay with SF-268 CNS it was 63.4%. For the same compound, the growth in the assay with SF-295 CNS is 40.3%; in the assay with SF-539 CNS, 69.6%; in the assay on UACC-257 melanoma, 38.7%; in the assay on M14 melanoma it was 56.6%.
Turning to `CC1=C(C)C(=O)C(N2CCSCC2)=CC1=O`, the growth with DU-145 prostate was 107%; with K-562 leukemia, 107%; in the assay with MALME-3M melanoma it was 91.3%; in the assay with MDA-MB-231 breast, 86%; with RXF 393 renal it was 98.5%; with SF-268 CNS, 102%. For the same compound, the growth in the assay on SF-295 CNS is 104%; in the assay with SF-539 CNS, 96.2%; in the assay on UACC-257 melanoma it was 93.2%; in the assay on M14 melanoma, 95.4%.
In the case of `COC(=O)c1cc(C(=O)C(Br)Br)n2c1ccc1c3ccccc3ccc12`, the growth is 52.2% with DU-145 prostate; 52.3% in the assay with K-562 leukemia; 65.6% with MALME-3M melanoma; 67.7% with MDA-MB-231 breast; 141% in the assay on RXF 393 renal; 68% in the assay with SF-268 CNS. Moreover, the growth in the assay with SF-295 CNS is 54%; with SF-539 CNS, 54.9%; in the assay with UACC-257 melanoma, 80.1%; with M14 melanoma, 75.1%.
For `COC(=O)c1cc(C(=O)C(C)(C)C)n2c3ccccc3c3ccccc3c12`, the growth in the assay with DU-145 prostate was 97.4%; in the assay with K-562 leukemia, 77.1%; in the assay with MALME-3M melanoma, 109%; with MDA-MB-231 breast it was 79.4%; with RXF 393 renal, 91.3%; with SF-268 CNS, 103%. Also, the growth in the assay on SF-295 CNS is 93.5%; in the assay with SF-539 CNS it was 96.7%; in the assay with UACC-257 melanoma, 117%; with M14 melanoma, 96.7%.
In the case of `Cc1ccc(C(C(=O)NC2CCCCC2)N(Cc2ccccc2Cl)C(=O)c2ccc(CN3CCOCC3)o2)o1` (stereo not given), the growth in the assay on DU-145 prostate was 101%; with K-562 leukemia, 81.6%; in the assay on MALME-3M melanoma, 109%; with MDA-MB-231 breast it was 85.5%; with RXF 393 renal, 93.4%; with SF-268 CNS, 83.5%. Moreover, the growth in the assay on SF-295 CNS is 91.8%; in the assay on SF-539 CNS, 99.4%; in the assay on UACC-257 melanoma it was 103%; in the assay on M14 melanoma it was 98.6%.
On to `Cc1ccc(O)cc1Nc1nc(SCCN2CCOCC2)nc2c1cnn2CC(Cl)c1ccc(Br)cc1` (stereo not given), for which the growth in the assay on DU-145 prostate was 29.5%; with K-562 leukemia, -38.6% (active); in the assay with MALME-3M melanoma, 1.03% (active); in the assay with MDA-MB-231 breast, -30.6% (active); with RXF 393 renal it was -24.3% (active); with SF-268 CNS, 23.6%. In addition, the growth is -2.67% (active) with SF-295 CNS, 10.7% in the assay with SF-539 CNS, 18.1% in the assay on UACC-257 melanoma and 9.14% (active) with M14 melanoma.
Consider `CN1C(=O)C(O)(CC(=O)c2cc3ccccc3oc2=O)c2ccccc21` (stereo not given), for which the growth is 137% in the assay on DU-145 prostate; 72.7% in the assay with K-562 leukemia; 94.7% in the assay on MALME-3M melanoma; 91.8% in the assay on MDA-MB-231 breast; 122% in the assay on RXF 393 renal; 98.8% with SF-268 CNS. Further, the growth in the assay on SF-295 CNS was 96.3%; in the assay with SF-539 CNS, 93.3%; with UACC-257 melanoma, 109%; in the assay with M14 melanoma it was 94.2%.
On to `CC1=C(C)C(=O)C(NCCN2CCOCC2)=C(Br)C1=O`, for which the growth in the assay on DU-145 prostate was -76.9% (active); with K-562 leukemia it was 0.994% (active); in the assay with MALME-3M melanoma, -69% (active); with MDA-MB-231 breast, -6.27% (active); in the assay with RXF 393 renal, 122%; in the assay on SF-268 CNS, 63.7%. Moreover, the growth was 103% in the assay on SF-295 CNS, 32.1% in the assay on SF-539 CNS, -13.3% (active) with UACC-257 melanoma and 37.3% in the assay on M14 melanoma.
As to `O=C(Cn1c(/C=C/c2ccc([N+](=O)[O-])cc2)nc2ccccc2c1=O)Nc1ccccc1`, the growth in the assay with DU-145 prostate is 78.6%; with K-562 leukemia, 79.6%; in the assay with MALME-3M melanoma, 85%; in the assay on MDA-MB-231 breast, 46.7%; in the assay with RXF 393 renal it was 27.4%; with SF-268 CNS, 58.9%. The growth in the assay on SF-295 CNS was 72.2%; with SF-539 CNS it was 21.1%; with UACC-257 melanoma, 101%; with M14 melanoma, 81.2%.
Regarding `Fc1ccccc1CNc1nc(SCCN2CCOCC2)nc2c1cnn2CC(Cl)c1ccc(Br)cc1` (stereo not given), the growth in the assay with DU-145 prostate is 60.5%; with K-562 leukemia, 3.13% (active); with MALME-3M melanoma, -15.7% (active); with MDA-MB-231 breast, 12.6%; in the assay on RXF 393 renal, -13.9% (active); with SF-268 CNS, 41.4%. Moreover, the growth was -3.31% (active) in the assay with SF-295 CNS, -3.45% (active) in the assay on SF-539 CNS, 8.02% (active) in the assay with UACC-257 melanoma and 29% in the assay with M14 melanoma.
Consider `COc1cc(CNC(=O)C[C@H](C)CCC=C(C)C)ccc1OCc1cn(-c2ccc(Cl)cc2Cl)nn1`, for which the growth in the assay with DU-145 prostate was 90.5%; with K-562 leukemia, 81.4%; with MALME-3M melanoma, 79.3%; in the assay with MDA-MB-231 breast it was 59.7%; in the assay on RXF 393 renal, 14.1%; with SF-268 CNS it was 52.3%. The growth in the assay with SF-295 CNS is 41.8%; in the assay with SF-539 CNS it was 66.9%; with UACC-257 melanoma, 92%; in the assay with M14 melanoma, 102%.
Take `CS(=O)(=O)c1ccc(-n2nc(C(=O)NCc3ccccc3)cc2-c2ccc(Cl)cc2)cc1`: the growth in the assay with DU-145 prostate is 91.4%; with K-562 leukemia, 49.4%; in the assay on MALME-3M melanoma, 112%; in the assay with MDA-MB-231 breast, 96.3%; with RXF 393 renal, 94.9%; in the assay with SF-268 CNS it was 82.2%. The growth is 73.6% in the assay on SF-295 CNS, 99.4% in the assay with SF-539 CNS, 98.9% in the assay with UACC-257 melanoma and 93.9% with M14 melanoma.
In the case of `NS(=O)(=O)c1ccc(Nc2nc(N/N=C/c3cc(Br)c(O)c(Br)c3)nc(Nc3ccccc3)n2)cc1`, the growth in the assay with DU-145 prostate was 50.6%; in the assay with K-562 leukemia, 14.3%; in the assay on MALME-3M melanoma, 42%; with MDA-MB-231 breast, -0.169% (active); in the assay with RXF 393 renal, 54%; with SF-268 CNS, 21%. In addition, the growth was 43.8% in the assay on SF-295 CNS, -25.8% (active) with SF-539 CNS, 97.4% with UACC-257 melanoma and 59.4% in the assay on M14 melanoma.
On to `O=C(NC(=S)N1CCN(c2ncnc3c2cnn3-c2ccccc2)CC1)c1ccc(Br)cc1`, for which the growth is 87.3% with DU-145 prostate; 61.4% in the assay with K-562 leukemia; 53.4% with MALME-3M melanoma; 75.4% with MDA-MB-231 breast; 69.1% in the assay with RXF 393 renal; 58.5% with SF-268 CNS. For the same compound, the growth with SF-295 CNS was 48.3%; in the assay on SF-539 CNS it was -17.5% (active); with UACC-257 melanoma it was 88.7%; in the assay with M14 melanoma, 83.1%.

The values above are taken from PubChem BioAssay (NCI).
